Experimental data: PubChem BioAssay (EPA / NIEHS)
The source made the active and inactive calls. How the source made its calls: active means hit-call score of the fitted dose curve at least 0.9, where 1 is the maximum; inactive means score below 0.9.

Assay: CCTE_Shafer_MEA_acute_interburst_interval_mean: CCTE's Neural Acute Assay for Mean Interburst Interval, Shafer Lab (AID 2284016);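 further: percent change of mean interburst interval versus each well's own pre-dose baseline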
Procedure: CCTE_Shafer_MEA_acute assay is conducted using Axion Biosystems 48 well microelectrode array (MEA) plates and Maestro recording system. Each well of the MEA plate contains a grid of 16 microelectrodes embedded in the culture surface. Electrically active cells, such as neurons, can be cultured over the electrodes, and electrical activity in these cells can be recorded extracellularly. The spontaneous firing of neurons is captured from each electrode on a microsecond timescale providing both temporally and spatially precise data. […] The CCTE_Shafer_MEA_acute assay uses primary cultures of rat cortical neurons. As these cultures mature over time, neural networks develop functional activity and form cohesive networks in which electrical activity can be highly coordinated. Baseline 40-minute recordings are made on days post-plating 13 or 15, followed by a secondary 40-minute recording after chemical exposure.CCTE_Shafer_MEA_acute_interburst_interval_mean is a component of the CCTE_Shafer_MEA_acute assay. It measures the average time between the start of consecutive single-electrode bursts (temporally-clustered groups of action potential firing) during a recording in a microelectrode array (MEA) using Axion Biosystems Maestro 768 channel amplifier with the AxIS adaptive spike detector. The recordings before and after chemical treatment are used to calculate a percent change in the mean inter-burst interval in each well.Data from the assay component CCTE_Shafer_MEA_acute_interburst_interval_mean was analyzed into 1 assay endpoint. This assay endpoint, CCTE_Shafer_MEA_acute_interburst_interval_mean, was analyzed in the negative analysis fitting direction relative to DMSO as the negative control and baseline of activity. Using a type of functional reporter, gain or loss-of-signal activity can be used to understand electrical activity.
Spontaneous activity in the cortical cultures was recorded using an Axion Biosystems Maestro 768 channel amplifier and Axion Integrated Studios (AxIS) v1.8 (or later) software. The amplifier recorded from all channels simultaneously (gain = 1200 x; sampling rate = 12.5 kHz/channel): raw signals were filtered with a Butterworth band-pass filter (300-5000 Hz), which filters out slower local field potentials leaving only fast potentials, i.e., "spikes", arising from extracellular currents associated with action potentials (Pine 2006; Wheeler and Nam 2011). On-line spike detection of filtered signals was conducted with the AxIS adaptive spike detector, using a threshold of 8x the root mean squared (rms) noise on each channel. Any electrodes with rms noise levels greater than 5 uV were grounded (e.g., no data were recorded). Once grounded, an electrode was grounded for the duration of the experiment. All recordings were conducted at 37 C. Wells were deemed usable if on the day of the exposure >/= 10 electrodes were active (defined as >/= 5 spikes/min). On DIV 13 or 15, a minimum of three wells from one cortical culture preparation were treated with each compound (0.03-40 uM). Prior to recording baseline activity, each mwMEA plate was placed in the Maestro at 37 C and allowed to sit for 20 min while firing rates stabilized. Baseline activity (40 min) was recorded before the addition of each compound. An additional 40 min of spontaneous activity was recorded in the presence of each compound. Changes in network parameters relative to baseline were assessed following compound treatment.

Q: For `O=C(CCCN1CCC(O)(c2ccc(Cl)cc2)CC1)c1ccc(F)cc1`, which outcome is on record?
A: The outcome was “inactive”.

Q: Which outcome does the source give for `O=C1NS(=O)(=O)c2ccccc21` here?
A: The outcome was “inactive”.

Q: For `CCCCCCCCCCCC`, which outcome is on record?
A: Its outcome is “inactive”.

Q: Which outcome does the source give for `CCC(C)c1ccccc1O` (stereo unspecified) here?
A: The outcome was “inactive”.

Q: For `Oc1ccc(Cc2ccccc2O)cc1`, which outcome is on record?
A: Its outcome is “inactive”.

Q: With `Oc1c(Cl)cc(Cl)cc1Sc1cc(Cl)cc(Cl)c1O` as the compound, how does the outcome read?
A: The outcome was “inactive”.

Q: Which outcome does the source give for `CCCCc1oc2ccccc2c1C(=O)c1cc(I)c(OCCN(CC)CC)c(I)c1` here?
A: Its outcome is “inactive”.

Q: For `CCCCC=O`, which outcome is on record?
A: Its outcome is “inactive”.

Q: With `CN(C)CCOC(c1ccccc1)c1ccccc1` as the compound, how does the AC50 read?
A: The AC50 was 7.21 µM (active).

Q: With `OCC(CO)(CBr)CBr` as the compound, how does the outcome read?
A: Its outcome is “inactive”.

Q: For `N=C(N)c1ccc(OCCCCCOc2ccc(C(=N)N)cc2)cc1`, which outcome is on record?
A: Its outcome is “inactive”.
